From PubChem BioAssay (NCI)
The panel holds about 83,000 compounds, 20% with a hit somewhere; the sample as a whole holds those more often.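 Method: cells in 96-well plates; compound added at one concentration; 48 h incubation; percent growth measured; values under 10 scored active.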 Unmarked numbers belong to inactive results. Active and inactive are the calls of the source.

Assays:
Experiment in all cases: NCI-60 one-dose screen, 48 h (100 = growth as untreated, 0 = no growth, -100 = all killed)
[1] = tested on: SN12C renal; conditions: 10 µM
[2] = tested on: UO-31 renal; conditions: 10 µM
[3] = tested on: TK-10 renal; conditions: 10 µM unless noted
[4] = tested on: ACHN renal; conditions: 10 µM
[5] = tested on: CAKI-1 renal; conditions: 10 µM
[6] = tested on: MOLT-4 leukemia; conditions: 10 µM
[7] = tested on: RPMI-8226 leukemia; conditions: 10 µM
[8] = tested on: OVCAR-8 ovarian; conditions: 10 µM
[9] = tested on: OVCAR-5 ovarian; conditions: 10 µM
[10] = tested on: OVCAR-4 ovarian; conditions: 10 µM
[11] = tested on: SK-OV-3 ovarian; conditions: 10 µM
[12] = tested on: IGROV1 ovarian; conditions: 10 µM
[13] = tested on: OVCAR-3 ovarian; conditions: 10 µM
[14] = tested on: HS 578T breast; conditions: 10 µM
[15] = tested on: NCI/ADR-RES ovarian; conditions: 10 µM
[16] = tested on: A498 renal; conditions: 10 µM
[17] = tested on: CCRF-CEM leukemia; conditions: 10 µM
[18] = tested on: SR leukemia; conditions: 10 µM
[19] = tested on: EKVX NSCLC; conditions: 10 µM

Row | SMILES | growth [1] | growth [2] | growth [3] | growth [4] | growth [5] | growth [6] | growth [7] | growth [8] | growth [9] | growth [10] | growth [11] | growth [12] | growth [13] | growth [14] | growth [15] | growth [16] | growth [17] | growth [18] | growth [19]
1 | CC(CN1CCCCC1)NC(=O)c1scnc1-c1ccccc1 (configuration not stated) | 106% | 83.7% | 98.1% | 109% | 87.3% | 104% | 101% | 100% | 118% | 108% | 103% | 105% | 112% | 195% | 99.4% |  |  |  | 
2 | O=C(CCl)N1CCN(C/C=C/c2ccccc2)CC1 | 64.6% | 93.1% | 85.6% | 95.8% | 99.3% | 71.4% | 90.5% | 80% | 111% | 81.6% | 99.7% | 40.8% | 116% | 100% | 105% | 94% | 21.7% | 23.1% | 
3 | O=C(O)CCC(=O)OC(C1CO1)C(OC(=O)CCC(=O)O)C1CO1 (configuration not stated) | 109% | 85.3% | 93.2% | 101% | 106% | 99.8% | 90.4% | 95.9% | 93.4% |  | 96.8% | 110% | 103% | 113% | 109% | 80.5% | 101% | 101% | 
4 | CC1(C)Nc2cccc3c(N=Nc4ccc(N=Nc5ccccc5)c5ccccc45)ccc(c23)N1 | 94.6% |  |  | 77.7% | 88.1% | 115% | 97% | 109% | 94.9% | 91.1% | 95.6% | 52.1% |  | 104% | 98.1% | 103% | 107% | 107% | 78%
5 | Cc1ccccc1C1N=C2Oc3ccccc3C=C2C(=O)N1 (configuration not stated) | 43.3% | 52% | 53.7% | 50.6% | 31.1% |  | 95.4% | 53.3% | 17.3% | 74.5% | -6.3% (active) | 43.3% | -27.1% (active) | 32.8% | 9.64% (active) | -11.6% (active) | 38.4% |  | 
6 | CC(=O)c1ccc(N=C(C#N)C2=C(O)c3ccccc3C2=O)cc1 | 103% | 90.8% | 129% | 106% | 105% | 92.1% | 117% | 103% | 119% | 108% | 95% | 115% | 112% | 107% | 105% | 88.1% | 104% | 91.1% | 
7 | CCCCC(=O)c1ccc(OC)cc1 | 105% | 97% |  | 96.3% | 99.2% | 104% | 99.8% | 97% | 90.5% | 116% | 111% | 101% | 114% | 95.2% | 105% | 84.1% | 92.1% | 92.2% | 
8 | O=C(O)/C=C/C(=O)NCc1ccccc1 | 108% |  |  | 97.9% | 102% |  | 94.7% | 108% | 107% | 107% | 112% | 98.4% | 109% | 113% | 102% | 109% |  |  | 
9 | S=C1NCc2cncnc2N1 | 107% | 88.8% | 97.8% | 93% | 85.5% | 95.6% | 102% | 104% | 97.8% | 105% | 102% | 111% | 112% |  | 106% | 104% |  |  | 
10 | Nc1ccc(NC(=O)c2cccc(N)c2)cc1 | 99.5% |  | 123% | 97.8% |  |  | 94.5% |  | 101% | 104% | 103% |  | 107% | 97.1% | 111% | 90.6% | 88.8% |  | 86.6%
11 | COc1ccc(/C(C#N)=C2C=C/C(=N/O)c3ccccc3\2)cc1 | 23.7% | 31.1% | 54.5% | 22.6% | 25.5% |  | 32.1% | 18.9% | 27.3% | 35.8% | -6.21% (active) | 22.3% | 1.6% (active) | 35.1% | 15.9% | -8.12% (active) |  |  | 
12 | CC1CCC2C(C)(C)C3CC12CC1OC13C (configuration not stated) | 97.1% | 109% | 104% | 103% | 98.5% | 110% | 108% | 105% |  |  | 103% | 114% | 110% | 103% | 107% | 94% | 112% |  | 
13 | O=[N+]([O-])c1ccccc1S(=O)c1ccccc1[N+](=O)[O-] | 99.7% | 73.4% | 135% | 106% | 61.7% | 42% | 84.5% | 99.9% | 120% |  | 99.9% |  | 103% | 106% | 91.5% |  |  |  | 
14 | COc1cccc(COC(=O)Nc2ccccc2)c1OC | 96.9% | 99.5% | 107% | 104% | 88.5% | 100% | 90.1% | 96.9% | 105% | 117% | 111% | 101% | 111% | 115% | 105% | 105% |  |  | 
15 | COc1ccccc1N1CCN(C(=S)Nc2ccccc2)CC1 | 100% | 75.3% | 95.6% | 100% |  | 78.7% | 90.9% | 97.6% | 107% |  | 99.5% | 98.9% |  | 104% | 95.8% |  |  |  | 
16 | COC(=O)CCCCC1=CCC2C(=O)C=C(O)C2C1 (configuration not stated) | 102% | 89.9% | 96.4% | 98.9% |  | 82.7% | 100% | 98% | 107% | 103% | 98.6% | 103% |  | 108% | 103% |  |  |  | 
17 | O=C(NCO)c1ccccc1 | 105% |  | 144% | 97.4% | 98.5% | 95.4% |  | 108% | 104% | 109% | 104% | 97.2% | 104% | 111% | 109% | 106% |  |  | 108%
18 | COC(=O)Nc1cccc(Cl)c1OC | 112% | 95.6% | 120% | 99.8% | 94.5% | 103% | 99.3% | 106% | 92.6% | 111% | 116% | 110% | 111% | 95.4% | 110% | 61.9% |  | 101% | 
19 | O=C1OC(c2ccc(F)cc2)CC1CN1CCOCC1 (configuration not stated) | 102% | 83.5% | 83.2% | 105% | 85.8% | 102% | 75.6% | 99.5% | 112% | 101% | 107% | 104% | 101% | 113% | 101% |  |  |  | 
20 | CC(C(=O)O)(C1CCCCC1)C1(O)CCCCC1 (configuration not stated) | 100% | 84.9% | 91.1% | 107% | 96.7% | 94.3% |  | 104% | 109% | 108% | 101% | 101% | 107% |  | 106% |  |  |  | 
21 | O=C(O)c1ccccc1NCc1ccco1 | 99.8% |  | 64.7% | 115% |  |  | 79.1% | 94.2% | 93.1% | 99.1% | 109% |  | 111% | 107% | 94.5% | 99.9% | 98.6% | 87.8% | 103%
22 | O=C(NCCNC(=O)c1ccc(Cl)cc1Cl)c1ccc(Cl)cc1Cl | 87.1% |  | 120% | 110% | 84.4% | 96.6% | 97.8% | 94.7% | 119% | 104% | 98.7% | 100% | 111% | 107% | 97.6% | 104% |  |  | 
